Compound activity deposited in PubChem BioAssay by several laboratories.
This is a sample that favours compounds with a hit; in the whole collection about 1.2% have one here.
HIF act – HIF pathway transcriptional activation | activation, % at 7.5 µM (by protocol) | U2OS HRE-luciferase reporter, luminescence; normalized: DMSO 0%, desferrioxamine 100% | 300,000 compounds, 0.32% hits | AID 1910;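 active = mean activation of at least 10% of the iron chelator positive control signal, with at least half of replicates also reaching 10%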
HDAC3 inh – human HDAC3 inhibition; inhibition, % at 8.3 µM; 320,000 compounds, 0.15% hits; O15379; recombinant HDAC3, fluorogenic peptide/trypsin coupled, fluorescence; AID 2718; in the data active = inhibition above about 26%, passing the limit was not always enough
LANA-H2A inh – blocks KSHV LANA binding to histone H2A/H2B | cell-free LANA-H2A/H2B peptide, fluorescence polarization | inhibition, % (concentration not given with the values) | 320,000 compounds, 0.6% hits | AID 2629; in the data active = inhibition mostly above about 10%, no sharp cut-off; inactive = mostly below about 6.7%
Target sequence (Q9QR71 whole entry, looked up): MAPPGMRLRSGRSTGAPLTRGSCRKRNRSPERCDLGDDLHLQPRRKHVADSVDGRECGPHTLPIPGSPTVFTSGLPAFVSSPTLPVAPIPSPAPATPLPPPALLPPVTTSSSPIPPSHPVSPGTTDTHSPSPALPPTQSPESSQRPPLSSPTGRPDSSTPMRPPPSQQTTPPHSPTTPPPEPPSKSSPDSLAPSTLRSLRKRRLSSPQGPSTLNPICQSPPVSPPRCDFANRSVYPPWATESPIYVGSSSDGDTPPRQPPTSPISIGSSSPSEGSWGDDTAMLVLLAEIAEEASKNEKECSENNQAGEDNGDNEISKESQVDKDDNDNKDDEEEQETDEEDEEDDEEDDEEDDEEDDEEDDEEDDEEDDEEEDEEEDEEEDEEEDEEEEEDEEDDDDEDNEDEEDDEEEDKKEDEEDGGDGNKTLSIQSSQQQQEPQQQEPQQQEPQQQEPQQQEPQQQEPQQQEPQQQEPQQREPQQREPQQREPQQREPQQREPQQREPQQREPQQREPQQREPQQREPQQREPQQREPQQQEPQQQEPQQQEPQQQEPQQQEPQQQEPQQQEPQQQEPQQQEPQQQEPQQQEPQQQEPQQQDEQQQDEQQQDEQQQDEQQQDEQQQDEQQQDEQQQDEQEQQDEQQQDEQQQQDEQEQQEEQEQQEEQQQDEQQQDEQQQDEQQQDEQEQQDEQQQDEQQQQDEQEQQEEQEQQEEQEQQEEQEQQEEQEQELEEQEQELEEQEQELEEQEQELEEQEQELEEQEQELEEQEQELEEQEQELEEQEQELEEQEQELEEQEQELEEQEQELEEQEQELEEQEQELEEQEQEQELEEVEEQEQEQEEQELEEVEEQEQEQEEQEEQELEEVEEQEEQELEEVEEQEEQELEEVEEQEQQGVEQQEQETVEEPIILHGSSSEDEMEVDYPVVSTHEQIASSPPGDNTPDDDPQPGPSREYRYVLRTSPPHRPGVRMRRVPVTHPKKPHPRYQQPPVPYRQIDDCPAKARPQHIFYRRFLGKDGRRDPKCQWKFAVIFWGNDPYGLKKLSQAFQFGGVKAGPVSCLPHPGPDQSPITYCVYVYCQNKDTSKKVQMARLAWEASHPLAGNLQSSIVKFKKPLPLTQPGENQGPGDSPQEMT
Yeast superoxide – yeast age-related superoxide inhibition as caloric restriction mimetic | S. cerevisiae aged cells, superoxide DHE fluorescence; hits give low values | superoxide response (% of plate mean), % at 10 µM | 330,000 compounds, 0.18% hits | AID 2690;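 active = superoxide response under a set limit, about three screen SD below normal, cut at about 65% in these data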;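 also: yeast aged for seven days with compound at 30 °C before DHE staining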
Each line names hits and unclear results; the compound was inactive in the other large screens.

CN1CCN(C2Cc3ccc(F)cc3Sc3cc(F)c(Cl)cc32)CC1 (stereo unspecified)	HIF act 39.3
CC1CC(C)CN(c2nc3c(c(=O)n(C)c(=O)n3C)n2CCSc2ncccn2)C1 (stereo unspecified)	LANA-H2A inh 22
Cc1cccc(Oc2coc3cc(OC(=O)c4cncc(Br)c4)ccc3c2=O)c1	LANA-H2A inh 3.5
COc1ccc([C@@H]2[C@@H]3C(=O)N(C(C)(C)C)C(=O)[C@@H]3[C@]3(CC(C)C)C(=O)N(c4cccc(Br)c4)C(=O)N23)cc1	none
Cc1ccc(S(=O)(=O)N2CCN(C(=O)C3CCN(C(=O)c4ccc(F)cc4)CC3)CC2)c(C)c1	LANA-H2A inh 22
O=C(C[C@H]1C/C=C\CC[C@@H](Cc2ccc(F)cc2)C(=O)OC[C@H]2CCCN2C1=O)N[C@@H](CO)Cc1ccccc1	none (no result: HIF act)
Cc1oc(-c2ccccc2)[n+]([O-])c1C	none
COc1ccc2ccccc2c1/C=N/NC(=O)c1cccc(Br)c1	none
COc1ccc2cc3cc(C(=O)N4CCN(c5ccccn5)CC4)oc3nc2c1	HIF act 56, HDAC3 inh inconclusive
COc1cc(C(=O)Nc2nnc(Cc3ccccc3)s2)cc(OC)c1OC	none
Cc1noc(C(=O)Nc2sc3c(c2C#N)CCC3)c1Cl	HIF act 14.3
O=C1CN(C(=O)CN2CCCC2)C(c2ccccc2)c2cc(Br)ccc2N1 (stereo unspecified)	none
CC(C)(C)OC(=O)NCCCC[C@H](NC(=O)c1[nH]cnc1C(=O)Nc1ccc(Cl)cc1)C(=O)OC(C)(C)C	HDAC3 inh inconclusive
N#CC(C#N)=C/C(C#N)=C(/N)N1CCN(c2ccc(Cl)cc2)CC1	LANA-H2A inh 18
COc1cc(/C=C2\C(=N)N3N=C(S(C)(=O)=O)SC3=NC2=O)cc(OC)c1OCCOc1cccc(C)c1	none
O=C(CN1CCCC1)Nc1ccc(-c2nc3cc(NC(=O)CN4CCCC4)ccc3o2)cc1	HIF act 13
N#Cc1ccc(CNC(=O)N2CCOCC2)cc1	none (no result: HIF act, Yeast superoxide)
NC(=O)c1sc2nc(-c3ccccc3)c3c(c2c1N)CCCC3	none
CCOC(=O)N1CCC(Nc2c(-c3ccccc3)c(=O)c2=O)CC1	HIF act 12.8
Cc1noc(C)c1S(=O)(=O)N1CCN(c2ccc([N+](=O)[O-])cc2)CC1	LANA-H2A inh 14.7 (no result: HIF act)
COc1ccc2cc(C3(C)NC(=O)N(CC(=O)N4CCCCC4)C3=O)ccc2c1 (stereo unspecified)	none (no result: HIF act)
CCOc1ccccc1NC(=O)Cn1c(=O)n(CCC(=O)NC2CCCC2)c(=O)c2ccccc21	LANA-H2A inh 31
COc1ccccc1C(C[N+](=O)[O-])c1c(N)n(C)c(=O)n(C)c1=O (stereo unspecified)	none
O=C(CCCN1C(=O)/C(=C\c2cccc(Br)c2)SC1=S)Nc1cccnc1	LANA-H2A inh 18.6
C=CCN(CC=C)C(=O)C1CCN(S(=O)(=O)c2ccc(-n3cnnn3)cc2)CC1	none
COc1ccc(N2C(=O)CSC2c2cccc(F)c2)cc1 (stereo unspecified)	LANA-H2A inh 8.4
CCOC(=O)C(NC(C)=O)(N1CCOCC1)C(F)(F)F (stereo unspecified)	HIF act 49.5
O=C(Nc1ccc2c(c1)OCO2)C1CC(c2ccccc2Cl)=NO1 (stereo unspecified)	none
CCC(C(=O)NC1CCCCC1)n1nc(C)c2c(C)n(-c3ccccc3)nc2c1=O (stereo unspecified)	none
O=[N+]([O-])c1ccc(F)cc1F	LANA-H2A inh 51.5 (no result: HIF act)
Cn1ncc(C#N)c1NC(=O)C1CC(c2ccccc2Cl)=NO1 (stereo unspecified)	Yeast superoxide 44.5
CC(C)(C=O)C1=CC(=O)c2ccccc2C1=O	LANA-H2A inh active (no result: HIF act)
O=c1c2ccccc2sn1-c1ccccc1	HDAC3 inh 49
O=C(C[C@H]1C/C=C\CC[C@H](Cc2ccc(F)cc2)C(=O)OC[C@@H]2CCCN2C1=O)N[C@H](CO)Cc1ccccc1	none (no result: HIF act)
O=C(N/N=C/c1ccccc1O)c1ccc2c(c1)OCO2	HIF act 9.7
CN(C)/C(=N\S(=O)(=O)c1ccc(F)cc1)c1ccccc1	none
CCOC(=O)c1cncc(O)c1	none
COc1ccc(CNC(=O)CC2C[C@H](C(=O)N3CCOCC3)[C@@]3(C)c4[nH]c5ccccc5c4CCN3C2=O)cc1OC (stereo partly specified)	none (no result: HIF act)
O=C(NCCc1csc(-c2cccc(F)c2)n1)c1ccco1	HIF act 16
CN(C)C(=C(C#N)C#N)N1CCN(c2ccc(Cl)cc2)CC1	none
CC(C)CC(NC(=O)c1cccc(Cl)c1)C(=O)O (stereo unspecified)	LANA-H2A inh -6.2
O=C1CC2(CCN(C(=O)C(=O)c3c[nH]c4ccccc34)CC2)Oc2ccccc21	none
[O-][n+]1c2ccccc2cc2ccccc21	LANA-H2A inh 17.8
CCOC(=O)c1c(C)nc2cc(C)ccn12	HIF act 13.6
C/C(=N\NC(=O)Cc1ccc(Cl)cc1)c1cccc(NC(=O)c2cccnc2)c1	none (no result: HIF act)
C/C(=N\N=C1/NC(=O)C(C)S1)c1ccc([N+](=O)[O-])cc1 (stereo unspecified)	LANA-H2A inh 15.7
Cc1cc(C)cc(NC(=O)C(=S)NCc2ccccc2)c1	LANA-H2A inh 43
CN(C)S(=O)(=O)c1ccc(NC(=O)CSc2nnc(-c3ccco3)o2)cc1	none (no result: HIF act)
COC(=O)C1=C(C)N(C)C(=O)NC1c1cc(Cl)c(O)c(OC)c1 (stereo unspecified)	HIF act 692
O=C(N/N=C/c1cc(Br)cc(Cl)c1O)c1ccc2c(c1)OCO2	HIF act 19.4
Cc1cc(NC(=O)CSc2nnc(-c3ccc(Br)o3)n2Cc2ccccc2)no1	LANA-H2A inh 12.5
COC(=O)CSc1nnc(CNC(=O)c2cccs2)n1-c1cccc(C)c1	none (no result: HDAC3 inh, LANA-H2A inh, Yeast superoxide)
Cc1ccc(NC(=S)N2CCCC(CO)C2)c(C)c1 (stereo unspecified)	LANA-H2A inh 30
COc1ccc(CC(=O)NNC(=O)COc2ccc(C)cc2)cc1S(=O)(=O)N1CCOCC1	none
COc1ccc(/C=C/C(=O)NC(=S)NNC(=O)c2cnccn2)cc1	Yeast superoxide 30.8
O=C(C1CCCCC1)N1CCN=C1SCc1cccc([N+](=O)[O-])c1	none
C/C=C/C=C/C(=O)N1CC2(CC(c3cccc(NC(=O)CCCCC)c3)=NO2)C[C@H]1C(N)=O (stereo partly specified)	HDAC3 inh 61
COCCNC(=O)c1cc(-c2cccs2)on1	HIF act 30
